The list is not random: actives were taken first. Their share in the collection is about 20%.
Shiga inhibitor = A qHTS for Small Molecule Inhibitors of Shiga Toxin | Vero cells, Shiga toxin protein synthesis inhibition reporter | inhibition, % at 38.7 µM | actives 9.2% (n = 290,000); in the data active = inhibition mostly above about 28%, no sharp cut-off; inactive = mostly below about 43%; note: 0% is about no effect
Pf growth 96h = Primary qHTS for delayed death inhibitors of the malarial parasite plastid, 96 hour incubation; P. falciparum luciferase reporter growth, 96 h; Potency, µM (series often up to 28.7 µM), for the others: at the highest dose activity change, negative = inhibition, usual class: inhibitors; AID 504834, 2011; actives 6.9% (n = 320,000); note: potency is the fitted concentration of half-maximal effect; % is set by controls: 0 for no effect and ±100 for the full control effect
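Infected RBCs, 2% Hct / 0.05% parasitemia final; luciferase-reporter P. falciparum; cpd 96 h, 37 C, 5% CO2; luciferase detection reagent; luminescence.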
HCMV inh = qHTS Assay for inhibitors of the human cytomegalovirus (HCMV). HFF cells, HCMV-luciferase reporter, 72 h; active compounds read low. activity change, negative = inhibition, % at 57.5 µM. actives 4.5% (n = 410,000). AID 1259415, 2018; in the data active = activity change below about -60%; inconclusive = no clear call, values can overlap the other calls; inactive = above about -39%; note: % is set by controls: 0 for no effect and ±100 for the full control effect
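Inhibition of viral replication was scored as loss of reporter luminescence in HFFs infected with HCMV-luciferase (MOI 1 PFU/cell) for 72 h; compounds tested at 2 doses, normalized to buffer and Salinomycin controls.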
Cycloheximide cs = Cycloheximide Counterscreen for Small Molecule Inhibitors of Shiga Toxin; cell reporter, cycloheximide protein synthesis inhibition counterscreen; max response, %; actives 12% (n = 300,000); in the data active = max response mostly above about 13%, no sharp cut-off; inactive = mostly below about 14%; note: read at 38.3 µM for the half of the compounds with a filed dose; 0% is about no effect
Pf growth 48h = Primary qHTS for delayed death inhibitors of the malarial parasite plastid, 48 hour incubation. actives 5.9% (n = 310,000). Potency, µM (highest dose often 28.7 µM), inactives show top-dose activity change, negative = inhibition, hits mostly inhibitors. P. falciparum luciferase growth in erythrocytes, 48 h; note: potency is the fitted concentration of half-maximal effect; % is set by controls: 0 for no effect and ±100 for the full control effect
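Firefly luciferase activity from engineered P. falciparum reports growth; inhibitors lower the luminescent signal. Cultures contained 2% hematocrit erythrocytes at 0.1% final parasitemia.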
* hit, by the source's call; i = inactive; u = inconclusive; x = no result shown; + = active, no number; [ ] = another dose, or the depositor's remark. Unless noted, calls come from the whole dose curve; as a rule, active = well fitted inhibition curve with a large enough effect; inconclusive = small, poorly fitted or top-dose-only effect, or another doubt; inactive = no such curve, though single readings can be large or run the other way.

SMILES	Shiga inhibitor	Pf growth 96h	HCMV inh	Cycloheximide cs	Pf growth 48h
Cc1ccc(C)n1-c1ccc(C(=O)Nc2ccccc2F)cc1	102*	-65%	-18	57*	-31%
O=C(Nc1ccc(Cl)c([N+](=O)[O-])c1)c1ccco1	33	0%	-17	20*	9%
CCC(=O)N1c2ccccc2CC1C(=O)NCCc1ccc(SC)cc1 (configuration not stated)	x	x	7	x	x
CC(C)OCCCNC(=O)C1CC(=O)N(CCc2ccccc2)C1 (configuration not stated)	3	-21%	-17	3	3%
O=C(NCCCN1CCOCC1)c1cccs1	-13	26%	-33	5	-22%
CCCNC(=O)c1cc(-c2ccc(Br)cc2)on1	66*	u	33	34*	43%
Nc1ccc(-c2nc3cc([N+](=O)[O-])ccc3o2)cc1	74*	79%	-39	106*	214%
Cc1csc(NC(=O)c2ccco2)c1C(=O)c1ccccc1	-15	33%	3	-3	18%
CCN(CC(=O)Nc1ccc(S(=O)(=O)N2CCCC2)cc1)Cc1ccccc1	x	u	-32	x	13µM*
O=C(Cn1c(=O)nc(-c2ccccc2)c2ccccc21)NCc1ccc(F)cc1	x	x	-10	x	x
C[C@H](CO)NC(=O)[C@H](C)[C@H]1C[C@]1(C)[C@H](NC(=O)OCc1ccccc1)c1ccccc1	-15	1%	4	-3	3%
Cn1ccc2c(N3CCCCCC3)cc3c(c21)C1CCC3C1 (configuration not stated)	x	x	-33	x	x
CCOC(=O)C(=O)Cc1nc2ccccc2s1	29	17%	0	12*	u
CCCc1sc(N/N=C/c2ccccn2)nc1-c1ccc(F)cc1	52*	31%	x	25*	2.6µM*
O=C(OCc1ccccc1F)c1cc2ccccc2cc1O	x	-15%	2	3	-3%
C=CCOc1ccc(C(c2c(C(=O)O)[nH]c3ccccc23)c2c(C(=O)O)[nH]c3ccccc23)cc1	-1	-4%	49	1	-9%
COCc1cc(C)nc(SCC(=O)Nc2ccc(C)c(C)c2)c1C#N	98*	24%	32	44*	93%
Cc1ccc(S(=O)(=O)NNC2CC(=O)N(c3ccc(Br)cc3)C2=O)cc1 (configuration not stated)	3	52%	13	-5	11%
CCN1C=CC2=C(C#N)C(N)C(C#N)(C#N)C(c3ccccc3C(F)(F)F)C2C1 (configuration not stated)	-14	u	-19	-2	2.9µM*
COc1ccc(N2CCN(C(=O)c3ccc(Cl)c(S(=O)(=O)N4CCOCC4)c3)CC2)cc1	x	x	20	x	x
CC1CN=C(N(Cc2ccccc2)C(=O)Nc2ccccc2)S1 (configuration not stated)	25	-47%	29	14	x
COc1cccc(N2CCN(C(=O)c3ccc4nc(N5CCC(C)CC5)sc4c3)CC2)c1	117*	1%	-26	64*	-16%
CC(=Nc1ccccc1)C1=C(O)C(Cc2cccc(F)c2)NC1=O (configuration not stated)	x	x	-72*	x	x
CCOC(=O)c1ccc(NC(=O)c2c(NCc3cccs3)sc3c2CCCCC3)cc1	x	x	-32	x	x
Cc1ccc(C2CC(c3ccccc3)=NN2c2ccccc2)o1 (configuration not stated)	64*	u	6	21*	u
SMILES	Shiga inhibitor	Pf growth 96h	HCMV inh	Cycloheximide cs	Pf growth 48h
CC(=O)c1cccc(-n2c(CCC(=O)O)ccc2-c2ccc(C)cc2)c1	18	u	x	3	-9%
O=C1CN(c2nc(-c3cccnc3)nc3scc(-c4ccccc4)c23)CCN1	25	u	118	19*	u
Cc1cc(C)n(-c2ccc(C(=O)Oc3ccc4c(c3)OCO4)cc2)n1	32*	9%	0	18*	8%
COc1ccc(-c2noc(N3CCC(C(=O)NCCCN4CCCC(C)C4)CC3)n2)cc1 (configuration not stated)	18	8%	-19	+	-5%
Cc1ccc(C)c(NC(=O)c2nc(-c3ccccc3)n(-c3ccccc3)n2)c1	-10	9.3µM*	-22	-1	x
CN1CCN(c2nc(-c3ccccc3)nc(-c3ccccc3)c2C#N)CC1	-4	u	-10	-3	u
CC1([N+](=O)[O-])COC(C=Cc2ccccc2)OC1 (configuration not stated)	x	x	-7	x	x
O=C(CCc1ccccc1)NNC(=O)C12CC3CC(CC(C3)C1)C2	45	83%	38	21*	-2%
COc1ccccc1C(=O)NCCn1cc(SCc2ccc(C)cc2)c2ccccc21	x	x	-15	x	x
Cc1ccc2ccc3cc(C(=O)N4CCN(c5ccccc5F)CC4)nc3c2[nH]1	x	x	5	x	x
COc1nccnc1NS(=O)(=O)c1ccc(NCc2ccccc2O)cc1	-10	-18%	37	-2	8%
S=C1NC2(CCS1)Oc1ccccc1C1CC(c3ccccc3)=NN12 (configuration not stated)	70*	u	x	33*	u
CCC1CCCCN1S(=O)(=O)c1ccc(C(=O)Nc2nnc(C3=COCCO3)o2)cc1 (configuration not stated)	-5	u	-14	-3	-11%
Cc1cccn2c(=O)c3cc(C(=O)N(Cc4ccccc4)C(C)C)sc3nc12	x	x	-14	x	x
O=C(COC(=O)c1ccc([N+](=O)[O-])o1)Nc1ccc(N2CCOCC2)cc1	x	x	32	x	x
CCOC(=O)c1c(-c2ccc(F)cc2)csc1NC(=O)c1c(-c2ccccc2)noc1C	-2	-1%	-68*	2	u
O=[N+]([O-])c1ccc(/C=C/C2=NN(c3ccccc3)C(c3ccco3)C2)o1 (configuration not stated)	15	u	1	12	-25%
CCCCn1c(CCC(=O)O)nc2cc(S(=O)(=O)N(C)C)ccc21	-3	u	-28	-2	u
Cc1ccc(C(=O)Nc2ccc(C(=O)O)cc2)cc1S(=O)(=O)N1CCC(C)CC1	x	x	-11	x	x
O=C(c1ccc2nc(N3CCCCC3)sc2c1)N1CCN(Cc2ccc3c(c2)OCO3)CC1	+	22%	u	30*	4.1µM*
O=C(Nc1cccc(NC(=O)c2ccco2)c1)c1ccccc1	-9	-15%	-21	13	22%
CSc1cccc(NC(=O)CN(c2cccc(C)c2)S(C)(=O)=O)c1	-5	16%	72	-4	x
c1ccc(-c2nnsc2-c2nc3ccccc3[nH]2)cc1	43*	0%	-32	23*	9%
CCOC(=O)n1c(=O)oc2ccccc21	4	31%	-96*	7	x

Assay outcomes (PubChem BioAssay)
